Among the test systems are DU-145 prostate; K-562 leukemia; MALME-3M melanoma; MDA-MB-231 breast; RXF 393 renal; SF-268 CNS; SF-295 CNS; SF-539 CNS; UACC-257 melanoma; M14 melanoma.
Assay in all cases: NCI-60 one-dose screen, 48 h (100 = growth as untreated, 0 = no growth, -100 = all killed)
Holding throughout (conditions): 10 µM unless noted

The panel holds about 83,000 compounds, 20% with a hit somewhere; the sample as a whole holds those more often.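 48-hour exposure, single concentration, 96-well plates; percent growth endpoint where 0 means no net growth. Active: below 10.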 Values without a mark were called inactive. Active and inactive are the calls of the source.

Results on 13 molecules are retold here after PubChem BioAssay (NCI).

Regarding `Cc1ccc(NS(=O)(=O)c2ccc3c(c2)C2OCCC2C(c2ccc(C(=O)C(C)C)cc2)N3)cc1C` (stereo not given), the growth was 60.9% in the assay on DU-145 prostate; 33.6% in the assay on K-562 leukemia; 17.1% in the assay on MALME-3M melanoma; 76.5% in the assay with MDA-MB-231 breast; 65.4% with RXF 393 renal; 57.8% in the assay with SF-268 CNS. Moreover, the growth was 31.9% in the assay on SF-295 CNS, 66% with SF-539 CNS, 23.9% in the assay on UACC-257 melanoma and 50% with M14 melanoma.
Take `COc1cc(C(=O)c2cc(C)c3[nH]c4ccc(Cl)cc4c3c2C)cc(OC)c1OC`: the growth with DU-145 prostate was -19.7% (active); in the assay on K-562 leukemia, 13.6%; with MALME-3M melanoma it was 27.9%; with MDA-MB-231 breast it was 22.1%; in the assay on RXF 393 renal, 36.6%; in the assay with SF-268 CNS it was 25.5%. Besides, the growth in the assay on SF-295 CNS was 4.51% (active); in the assay with SF-539 CNS, -10.1% (active); with UACC-257 melanoma, 68%; in the assay on M14 melanoma, 17.5%.
As for `O=C(NCCNc1cc(-c2cn(-c3ccccc3)nc2-c2cccc(O)c2)ccn1)Nc1ccccc1`, the growth with DU-145 prostate is 92.8%; in the assay with K-562 leukemia, 35.4%; in the assay with MALME-3M melanoma, 92.3%; in the assay with MDA-MB-231 breast it was 57.1%; with RXF 393 renal it was 89.5%; with SF-268 CNS it was 81.3%. The growth is 75.8% with SF-295 CNS, 89.5% in the assay on SF-539 CNS, 58.7% in the assay with UACC-257 melanoma and 72.2% with M14 melanoma.
For `O=C(CC(SCc1ccccc1)c1ccccc1)c1ccccc1` (stereo not given), the growth was 95.5% in the assay on DU-145 prostate; 95.3% with K-562 leukemia; 98.5% in the assay on MALME-3M melanoma; 98.1% in the assay with MDA-MB-231 breast; 86.4% in the assay on RXF 393 renal; 87.6% in the assay on SF-268 CNS. The growth was 94.1% in the assay on SF-295 CNS, 99% with SF-539 CNS, 111% in the assay on UACC-257 melanoma and 87% with M14 melanoma.
With `COc1cc(/C=C/C(=O)c2ccc(Nc3nc(Nc4ccc(F)cc4)nc(Nc4ccc(Cl)cc4)n3)cc2)cc(OC)c1OC`, the growth in the assay with DU-145 prostate was 68.5%; in the assay on K-562 leukemia, 35.8%; in the assay with MALME-3M melanoma, 56.2%; in the assay with MDA-MB-231 breast, 62.6%; with RXF 393 renal, -31.1% (active); in the assay with SF-268 CNS, 74.8%. Besides, the growth was 369% in the assay on SF-295 CNS, 67.7% in the assay on SF-539 CNS, 102% in the assay on UACC-257 melanoma and 65.6% in the assay with M14 melanoma.
As to `COc1cccc(C(=O)NCCCNc2cc(-c3cn(-c4ccccc4)nc3-c3cccc(OC)c3)ccn2)c1`, the growth in the assay with DU-145 prostate is 65.8%; with K-562 leukemia, 22.8%; with MALME-3M melanoma it was 51.7%; in the assay with MDA-MB-231 breast, 44%; with RXF 393 renal, 66.8%; in the assay on SF-268 CNS it was 63.9%. Moreover, the growth in the assay with SF-295 CNS is 44%; with SF-539 CNS, 85.3%; in the assay with UACC-257 melanoma, 30%; with M14 melanoma, 34.4%.
`COC(=O)[C@]12CC[C@@H](C)[C@H](C)[C@@H]1C1=CC[C@@H]3[C@@]4(C)C(C=O)=C[C@@](C)(COC(C)=O)C4=CC[C@@]3(C)[C@]1(C)CC2`: the growth in the assay with DU-145 prostate was -6.88% (active); with K-562 leukemia, 5.59% (active); in the assay with MALME-3M melanoma, -65.5% (active); in the assay with MDA-MB-231 breast, -26.6% (active); with RXF 393 renal it was -58.9% (active); in the assay with SF-268 CNS, -3.01% (active). Moreover, the growth in the assay on SF-295 CNS is 0.263% (active); in the assay with SF-539 CNS, -50.8% (active); in the assay on UACC-257 melanoma, -41.3% (active); in the assay on M14 melanoma, -48.4% (active).
`COc1ccc2c(c1)C(=O)/C(=C/c1cccc(OCC(=O)Nc3nc(C)c(C)s3)c1)O2`: the growth in the assay with DU-145 prostate is -76.3% (active); in the assay on K-562 leukemia, -72.2% (active); with MALME-3M melanoma it was -58% (active); in the assay with MDA-MB-231 breast, -25.1% (active); with RXF 393 renal, -57.2% (active); in the assay with SF-268 CNS, -45.5% (active). In addition, the growth in the assay with SF-295 CNS was -82.7% (active); with SF-539 CNS, -80.6% (active); in the assay on UACC-257 melanoma, 37%; with M14 melanoma it was -44.4% (active).
Consider `O=C(Nc1ccccc1-c1nc2ccccc2c(=O)[nH]1)c1cc2ccccc2[nH]1`, for which the growth in the assay with DU-145 prostate is 102%; in the assay with K-562 leukemia it was 94.1%; in the assay with MALME-3M melanoma, 107%; in the assay with MDA-MB-231 breast, 79.7%; in the assay with RXF 393 renal, 98.4%; in the assay on SF-268 CNS, 91.9%. Also, the growth in the assay with SF-295 CNS was 91.3%; with SF-539 CNS, 89.5%; in the assay with UACC-257 melanoma, 83.4%; with M14 melanoma it was 91.7%.
Consider `COc1cc(C(=O)/C=C/c2c(-c3ccc(F)cc3)nc3sc(C)cn23)cc(OC)c1OC`, for which the growth with DU-145 prostate was 39.2%; in the assay with K-562 leukemia, 7.75% (active); in the assay with MALME-3M melanoma it was 6.76% (active); with MDA-MB-231 breast it was 38.2%; in the assay with RXF 393 renal it was 44.2%; in the assay with SF-268 CNS, 40.4%. The growth in the assay with SF-295 CNS was 32.4%; with SF-539 CNS, 57.7%; in the assay on UACC-257 melanoma, 21.4%; with M14 melanoma it was 32.3%.
`O=C(/C=C/c1ccc(Cl)nc1)c1ccc(Cl)cc1Cl`: the growth in the assay on DU-145 prostate was 108%; with K-562 leukemia, 7.65% (active); in the assay on MALME-3M melanoma, 105%; with MDA-MB-231 breast, 107%; with RXF 393 renal, 104%; with SF-268 CNS it was 102%. In addition, the growth was 91.1% with SF-295 CNS, 107% with SF-539 CNS, 94.5% in the assay with UACC-257 melanoma and 97.6% with M14 melanoma.
For `COc1cc2nc(Cl)nc(Nc3ccc(S(=O)(=O)Nc4nccs4)cc3)c2cc1OC`, the growth in the assay on DU-145 prostate is 119%; with K-562 leukemia, 115%; with MALME-3M melanoma, 112%; in the assay on MDA-MB-231 breast it was 109%; with RXF 393 renal, 110%; in the assay with SF-268 CNS, 109%. In addition, the growth with SF-295 CNS was 104%; with SF-539 CNS it was 85.9%; in the assay on UACC-257 melanoma, 103%; in the assay with M14 melanoma, 100%.
On to `CCOC(=O)c1c(/C=C/C(=O)O)nc2ccccc2c1/C=C/c1ccccc1`, for which the growth is 14.2% with DU-145 prostate; 23.9% in the assay with K-562 leukemia; 51.4% in the assay with MALME-3M melanoma; 57.5% in the assay on MDA-MB-231 breast; 11.3% in the assay with RXF 393 renal; 40.7% in the assay with SF-268 CNS. Further, the growth in the assay on SF-295 CNS is 73.6%; in the assay with SF-539 CNS, 19.8%; in the assay with UACC-257 melanoma, 49.6%; in the assay with M14 melanoma it was 63%.
